# D3 ag – D3 dopamine receptor (human) agonism; P35462; D3R DiscoveRx beta-arrestin cells, luminescence, 90 min; max activation, %; actives 0.58% (n = 410,000); AID 652048; in the data active = max activation above about 30%
#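 Agonist mode: compounds and dopamine controls were applied to plated cells for 90 min at 37 degrees C after an overnight attachment at 1500 cells/well. Luminescent read-out followed 30 - 60 minutes at room temperature with DiscoveRx detection reagent.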
# D1 agonist – activates the human D1 dopamine receptor; actives 1% (n = 360,000); activation, % at 2 µM; HEK293 T-REx D1 cells, calcium flux, agonist mode; in the data active = activation above about 30%
#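 Tetracycline-induced HEK293 TREx D1 cells, force-coupled to calcium signalling, were dye-loaded with a no-wash calcium kit. Compound was pin-added after a 10 s baseline. Fluorescence was read kinetically at 1 cycle/s for 180 s, with calcium rises flagged as agonism.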
# ERG-DNA inh – ERG Ets/DNA interaction inhibition; P11308; fluorescence polarization, His-ERG Ets domain / labelled DNA; Potency, µM (series often up to 76.9 µM), most hits filed as inhibitors; actives 0.028% (n = 370,000); active = well fitted inhibition curve with a large enough effect in the polarisation, with a control signal flat; inconclusive = small, poorly fitted or top-dose-only effect, or effect the other way, or a change in a side signal; inactive = no such curve, though single readings can be large or run the other way; the % refers to the polarisation;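 also: polarization taken with two DNA probes labelled with fluorescein and Texas red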
# Target sequence (P11308 whole entry, looked up, the tested form may be a part): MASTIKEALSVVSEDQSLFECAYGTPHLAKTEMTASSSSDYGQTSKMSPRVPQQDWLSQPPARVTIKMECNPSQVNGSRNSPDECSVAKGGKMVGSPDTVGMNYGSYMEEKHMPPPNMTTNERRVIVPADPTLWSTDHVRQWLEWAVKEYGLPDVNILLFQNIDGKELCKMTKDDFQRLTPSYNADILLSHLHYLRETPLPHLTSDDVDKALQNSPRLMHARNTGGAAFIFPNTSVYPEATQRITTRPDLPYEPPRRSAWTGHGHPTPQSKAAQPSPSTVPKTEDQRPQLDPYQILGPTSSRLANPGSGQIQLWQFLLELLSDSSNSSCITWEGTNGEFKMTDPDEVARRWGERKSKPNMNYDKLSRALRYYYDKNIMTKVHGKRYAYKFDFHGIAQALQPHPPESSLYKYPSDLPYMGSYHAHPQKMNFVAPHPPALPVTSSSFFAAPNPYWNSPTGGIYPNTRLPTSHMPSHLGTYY
#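 His-tagged ERG Ets domain (1 uM in the protein solution; 300mM KCl, 50mM Tris-HCl, 1mM EDTA, 1mM DTT, pH 7.5) received compound, then a probe mix of 5 nM fluorescein-DNA and 100nM Texas-615-DNA. Fluorescence polarization was read for both dyes.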
# D1 PAM – enhances dopamine response at the human D1 receptor. P21728. HEK293 TREx D1 cells, calcium flux, dopamine EC20 potentiation. potentiation, % at 10 µM. actives 0.036% (n = 360,000); in the data active = potentiation above about 30%
# D1 antagonist – human D1 dopamine receptor antagonism; P21728; HEK293 TREx D1 cells, calcium flux, dopamine EC80; active compounds read low; activity change, negative = inhibition, % at 10 µM; actives 3.2% (n = 360,000); in the data active = activity change below about -30%
#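 HEK293 T-REx cells expressing inducible, force-coupled D1 receptor; no-wash Ca dye, 30–90 min RT. Cmpd → 180 s read at 1 Hz → EC80 DA → 180 s read.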
# DRD3 antagonist – blocks the human D3 dopamine receptor; D3R cells, DiscoveRx beta-arrestin luminescence, antagonist mode; active compounds read low; max response, negative = inhibition, %; actives 2.5% (n = 360,000); AID 652054; in the data active = max response below about -50%; inconclusive = no clear call, values can overlap the other calls
#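 Cells plated overnight at 1500 cells/well, then exposed to library compounds with dopamine controls for 90 minutes at 37 degrees C. DiscoveRx reagent added for 30–60 minutes at room temperature; luminescence read, quantitative HTS format.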
# Numbers stand for hits; - = inactive; ? = inconclusive; . = not tested or not shown. Hits are enriched below; roughly 6.1% of the tested compounds scored in any of these assays.
SMILES,D3 ag,D1 agonist,ERG-DNA inh,D1 PAM,D1 antagonist,DRD3 antagonist
COc1ccc(C(=O)Oc2ccc(/C=N/NC(=O)c3ccccc3OC)cc2[N+](=O)[O-])cc1,-,-,-,-,-,?
COc1ccc(-c2c(-c3ccccc3OC)sc3ccccc23)cc1C=O,-,-,-,-,.,-60
Cc1nc2ccccn2c1C(=O)NNC(=O)Nc1ccccc1,-,-,-,-,-,-
CC(=O)Nc1ccc(NC(=O)CN2CCN(c3ccccn3)CC2)cc1,-,-,-,-,-,-
CCc1ccccc1N1CC(c2nc3ccccc3n2CCCCOc2ccccc2OC)CC1=O (stereo unspecified),-,60,-,-,-,.
CC(C)Nc1nc(NC(C)C)nc(N(C)C(N)=O)n1,-,-,-,-,-,-
CN(C)CCNc1nc(S(=O)(=O)c2ccccc2)c(Cl)s1,-,-,-,-,-,-
O=C(CN1C(=O)S/C(=C\c2ccc(-c3cc(C(=O)O)ccc3Cl)o2)C1=O)Nc1ccc2c(c1)OCO2,.,-,.,-,-,.
CCCCN(C)CCC(=O)Nc1ccc2c(c1)CCC2,-,-,-,-,-,-57.3
CCOc1cc(CNCCSc2nnnn2-c2ccccc2)ccc1OC,-,30,-,-,-,.
COc1ccc(CNC(=O)CNC(C)c2ccc(F)cc2)cc1 (stereo unspecified),-,-,-,-,-,-
CCN(CC)C(=O)Cn1c(=O)n(-c2ccc(Cl)cc2)c(=O)c2c3c(sc21)CCCCC3,-,-,-,-,-,.
O=C(C1=C(O)C(=O)N(CCN2CCOCC2)C1c1ccccc1)c1cccs1 (stereo unspecified),-,.,-,.,.,-52
CC(=O)c1ccc(O)c(CSc2nncn2C)c1,-,-,-,-,-32,-
CCC1CCCCN1CCCNC(=O)c1ccc2nc(N3CCC(C)CC3)sc2c1 (stereo unspecified),-,-,-,-,-,-
Cc1ccc2cc3cc(C(=O)NCCCN4CCCCCC4)oc3nc2c1,-,-,-,-,-,-75
Cc1nnc(N2C(=O)c3oc4ccccc4c(=O)c3C2c2ccc(C(C)(C)C)cc2)s1 (stereo unspecified),-,-,-,-,-,.
CCc1cccc(OCC(O)Cn2c(N3CCCCC3)nc3c2c(=O)[nH]c(=O)n3C)c1 (stereo unspecified),-,-,-,-,-,-
COC(=O)c1scc(C)c1NC(=O)C1CCCCC1,-,-,-,-,-44,-
COC(=O)c1[nH]c2cc(OC)ccc2c1NC(=O)CCN1CCN(c2cccc(C)c2C)CC1,-,-,-,-,-,-80
CCSc1cc(N2CCCC2)nc(-c2ccccc2Cl)n1,-,-,-,-,-,-
Cn1c(Nc2ccccc2)nc2ccccc21,-,-,-,-,-46,-
O=C(COC(=O)c1ccc([N+](=O)[O-])o1)Nc1cccc(S(=O)(=O)N2CCCCC2)c1,-,-,-,-,-31,-
O=c1c2c3c(sc2nc(NCCOCCO)n1Cc1ccco1)CCCCC3,-,-,-,-,-,-
COc1ccccc1-c1nnc(SCC(=O)NC2CC2)n1C,-,-,-,.,-59.0,-
SMILES,D3 ag,D1 agonist,ERG-DNA inh,D1 PAM,D1 antagonist,DRD3 antagonist
CCCOc1ccc(Oc2ccc(S(=O)(=O)N3CCN(C)CC3)cn2)cc1,-,-,-,-,-37,-
CSc1cccc(NC(=O)Cn2nc(C)c3sc4ccccc4c3c2=O)c1,-,-,-,-,-,.
C/C(=N\NS(=O)(=O)c1ccc(Cl)c([N+](=O)[O-])c1)c1cc2ccccc2o1,-,-,-,-,-,-97.8
Cc1ccc(S(=O)(=O)Nc2ccc(NC(=O)c3c(F)c(F)c(F)c(F)c3F)cc2)cc1,-,47,-,-,-,-
O=C(O)c1ccccc1NS(=O)(=O)c1ccc2ccccc2c1,-,-,-,-,-,-
CSCCNC(=O)C1(C)CCN1C(=O)c1ccc(C(C)(C)C)cc1 (stereo unspecified),-,.,.,.,.,-
COc1ccc(OC)c(C(=O)c2ccccc2)c1,-,-,.,-,-,-
CSc1cccc(NC(=S)N(CCC(C)C)C2CCN(C(C)C)CC2)c1,-,-,-,-,-,-85

# From PubChem BioAssay
